Laboratory results reported in PubChem BioAssay (NCI).
This is part of a sample that, as a whole, favours compounds with a hit. Of some 83,000 tested, about 20% had one in any assay.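 Assay: single dose, 48 h. Readout: percent growth (0 = no net growth; negative = cell death). Active: <10.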 Activity calls are given as the source filed them.

What was measured:
Test in all cases: NCI-60 one-dose screen, 48 h (100 = growth as untreated, 0 = no growth, -100 = all killed)
Conditions in all cases: 10 µM unless noted
EKVX NSCLC = tested on: EKVX NSCLC
SN12C renal = tested on: SN12C renal
UO-31 renal = tested on: UO-31 renal
TK-10 renal = tested on: TK-10 renal
ACHN renal = tested on: ACHN renal
CAKI-1 renal = tested on: CAKI-1 renal
A498 renal = tested on: A498 renal
CCRF-CEM leukemia = tested on: CCRF-CEM leukemia
MOLT-4 leukemia = tested on: MOLT-4 leukemia
SR leukemia = tested on: SR leukemia
RPMI-8226 leukemia = tested on: RPMI-8226 leukemia
OVCAR-8 ovarian = tested on: OVCAR-8 ovarian
OVCAR-5 ovarian = tested on: OVCAR-5 ovarian
SK-OV-3 ovarian = tested on: SK-OV-3 ovarian
IGROV1 ovarian = tested on: IGROV1 ovarian
OVCAR-3 ovarian = tested on: OVCAR-3 ovarian
HS 578T breast = tested on: HS 578T breast
NCI/ADR-RES ovarian = tested on: NCI/ADR-RES ovarian
T-47D breast = tested on: T-47D breast
OVCAR-4 ovarian = tested on: OVCAR-4 ovarian

Measured: growth

COc1cc(NC(=O)c2cc3ccccc3cc2O)c(OC)cc1Cl
inactive: SN12C renal 10.2% | TK-10 renal 22.6% | A498 renal 25.4% | OVCAR-3 ovarian 10.7% | HS 578T breast 51.7%
active: EKVX NSCLC 9.25% | UO-31 renal -25.8% | ACHN renal 3.75% | CAKI-1 renal -2.48% | CCRF-CEM leukemia -17.4% | MOLT-4 leukemia -18.8% | SR leukemia 1.88% | RPMI-8226 leukemia -48.7% | OVCAR-8 ovarian 7.08% | OVCAR-5 ovarian 2.16% | SK-OV-3 ovarian -14.9% | IGROV1 ovarian -31% | NCI/ADR-RES ovarian -20.6% | T-47D breast 4.25%

CCOC(=O)c1c(C)nc(C)c(C(=O)OCC)c1-c1cccnc1
inactive: EKVX NSCLC 105% | SN12C renal 109% | UO-31 renal 94% | TK-10 renal 121% | ACHN renal 99.5% | CAKI-1 renal 106% | A498 renal 125% | CCRF-CEM leukemia 102% | MOLT-4 leukemia 54.8% | SR leukemia 53.7% | RPMI-8226 leukemia 104% | OVCAR-8 ovarian 112% | OVCAR-5 ovarian 97.8% | SK-OV-3 ovarian 99.2% | OVCAR-3 ovarian 115% | HS 578T breast 122% | NCI/ADR-RES ovarian 103% | T-47D breast 92%

O=C(Oc1ccc[nH]c1=O)c1cccc(Cl)c1
inactive: EKVX NSCLC 104% | SN12C renal 108% | UO-31 renal 96.2% | TK-10 renal 107% | ACHN renal 96% | CAKI-1 renal 101% | A498 renal 127% | CCRF-CEM leukemia 123% | MOLT-4 leukemia 115% | SR leukemia 99.2% | RPMI-8226 leukemia 108% | OVCAR-8 ovarian 113% | SK-OV-3 ovarian 103% | HS 578T breast 154% | NCI/ADR-RES ovarian 99.1% | T-47D breast 99.2%

Nc1nc(N)c([N+](=O)[O-])c(=O)[nH]1
inactive: EKVX NSCLC 121% | SN12C renal 105% | UO-31 renal 80.8% | TK-10 renal 94.6% | ACHN renal 98.7% | CAKI-1 renal 104% | A498 renal 97.9% | CCRF-CEM leukemia 93.1% | MOLT-4 leukemia 111% | SR leukemia 106% | RPMI-8226 leukemia 97.4% | OVCAR-8 ovarian 106% | OVCAR-4 ovarian 114% | SK-OV-3 ovarian 100% | IGROV1 ovarian 110% | OVCAR-3 ovarian 108% | HS 578T breast 100% | NCI/ADR-RES ovarian 101% | T-47D breast 92.2%

CCCOc1ccc2c(c1)CC[C@@H]1[C@@H]2CC[C@@]2(C)[C@H]1CC[C@]2(C)O
inactive: EKVX NSCLC 80% | SN12C renal 82.7% | UO-31 renal 69.9% | TK-10 renal 69.3% | ACHN renal 93.9% | CAKI-1 renal 62.3% | A498 renal 114% | CCRF-CEM leukemia 72.8% | MOLT-4 leukemia 75.9% | SR leukemia 73% | RPMI-8226 leukemia 56.5% | OVCAR-8 ovarian 74% | OVCAR-5 ovarian 76.7% | SK-OV-3 ovarian 75.3% | IGROV1 ovarian 118% | OVCAR-3 ovarian 104% | HS 578T breast 85% | NCI/ADR-RES ovarian 79.7% | T-47D breast 83.4%

C=C(C)[C@@H]1C/C=C(/C=O)CC[C@@H]2O[C@@]2(C)CC/C=C(\C)CC1
active: CAKI-1 renal 8.5% | RPMI-8226 leukemia -7.67%
inactive: EKVX NSCLC 69.8% | SN12C renal 116% | UO-31 renal 122% | TK-10 renal 114% | ACHN renal 100% | A498 renal 124% | CCRF-CEM leukemia 137% | MOLT-4 leukemia 133% | SR leukemia 125% | OVCAR-8 ovarian 105% | OVCAR-4 ovarian 122% | SK-OV-3 ovarian 106% | IGROV1 ovarian 986% | OVCAR-3 ovarian 110% | HS 578T breast 126% | NCI/ADR-RES ovarian 115% | T-47D breast 101%

CC12CCCCC1C(C(N)=O)C(=O)O2 (stereo not given)
inactive: EKVX NSCLC 123% | SN12C renal 97.9% | UO-31 renal 93.9% | TK-10 renal 100% | ACHN renal 112% | CAKI-1 renal 104% | A498 renal 124% | CCRF-CEM leukemia 102% | MOLT-4 leukemia 98.1% | SR leukemia 94.6% | RPMI-8226 leukemia 106% | OVCAR-8 ovarian 102% | OVCAR-5 ovarian 112% | SK-OV-3 ovarian 107% | IGROV1 ovarian 119% | HS 578T breast 110% | NCI/ADR-RES ovarian 102% | T-47D breast 114%

CCOc1cc(C(C)(C)C)ccc1C1=N[C@H](c2ccc(Cl)cc2)[C@H](c2ccc(Cl)cc2)N1C(=O)N1CCN(CC#Cc2cccc3c2CN([C@@H]2CCC(=O)NC2=O)C3=O)CC1
active: UO-31 renal 5.26% | CAKI-1 renal 7.99% | CCRF-CEM leukemia -4.36% | MOLT-4 leukemia -13.3% | SR leukemia 9.99% | IGROV1 ovarian 8.46%
inactive: EKVX NSCLC 48.4% | SN12C renal 24.4% | TK-10 renal 49% | ACHN renal 23.6% | A498 renal 14.1% | OVCAR-8 ovarian 17.2% | OVCAR-5 ovarian 76% | OVCAR-4 ovarian 26.5% | SK-OV-3 ovarian 62.4% | OVCAR-3 ovarian 41.1% | HS 578T breast 16.9% | NCI/ADR-RES ovarian 25.9% | T-47D breast 13.3%

COc1cc(/C=C2\COc3ccc(O)c(O)c3C2=O)cc(OC)c1
inactive: EKVX NSCLC 56.4% | TK-10 renal 16.3% | A498 renal 112% | OVCAR-8 ovarian 14.6% | OVCAR-4 ovarian 31.1% | SK-OV-3 ovarian 38.2% | HS 578T breast 21.8%
active: SN12C renal -89.7% | UO-31 renal -95.6% | ACHN renal -85.7% | CAKI-1 renal 4.89% | CCRF-CEM leukemia 3.2% | MOLT-4 leukemia -24.3% | SR leukemia -13.6% | OVCAR-5 ovarian -29.2% | IGROV1 ovarian -61.3% | OVCAR-3 ovarian -32.3% | NCI/ADR-RES ovarian 0.0937% | T-47D breast -12.1%

COc1cc(C2NC(c3ccc(Cl)cc3)C(C)C(=NC(=O)c3cnccn3)C2C)cc(OC)c1OC (stereo not given)
inactive: EKVX NSCLC 99.3% | SN12C renal 107% | UO-31 renal 83% | TK-10 renal 103% | ACHN renal 102% | CAKI-1 renal 84.7% | A498 renal 112% | CCRF-CEM leukemia 92.4% | MOLT-4 leukemia 85.3% | SR leukemia 106% | RPMI-8226 leukemia 79.4% | OVCAR-8 ovarian 103% | OVCAR-4 ovarian 93% | SK-OV-3 ovarian 108% | IGROV1 ovarian 91.6% | OVCAR-3 ovarian 107% | HS 578T breast 109% | NCI/ADR-RES ovarian 101% | T-47D breast 88%

CC[C@]1(O)CC2CN(CCc3c([nH]c4ccccc34)[C@@](C(=O)OC)(c3cc4c(cc3OC)N(C)[C@H]3[C@@](O)(C(=O)OC)[C@H](OC(C)=O)[C@]5(CC)C=CCN6CC[C@]43[C@@H]65)C2)C1 (stereo not given in full)
inactive: EKVX NSCLC 49.6% | SN12C renal 39.6% | UO-31 renal 18.9% | TK-10 renal 62.6% | ACHN renal 21.9% | CAKI-1 renal 26.8% | CCRF-CEM leukemia 10.7% | MOLT-4 leukemia 16.4% | SR leukemia 10.2% | OVCAR-8 ovarian 12.6% | OVCAR-4 ovarian 33.2% | IGROV1 ovarian 15.9% | HS 578T breast 29.7%
active: A498 renal -15.6% | RPMI-8226 leukemia 2.81% | SK-OV-3 ovarian 6.74% | OVCAR-3 ovarian -56% | NCI/ADR-RES ovarian -17.4%

Cc1cc(C(C)(C)C)cc(C)c1CC1=NCCN1
inactive: EKVX NSCLC 89% | SN12C renal 111% | UO-31 renal 93% | TK-10 renal 113% | ACHN renal 92.8% | CAKI-1 renal 85.4% | A498 renal 117% | CCRF-CEM leukemia 103% | MOLT-4 leukemia 93.5% | SR leukemia 94.3% | RPMI-8226 leukemia 114% | OVCAR-8 ovarian 107% | OVCAR-4 ovarian 117% | SK-OV-3 ovarian 124% | IGROV1 ovarian 108% | OVCAR-3 ovarian 112% | HS 578T breast 102% | NCI/ADR-RES ovarian 101%

Cc1cc(NC(=O)Nc2cccc3ccccc23)no1
inactive: EKVX NSCLC 102% | SN12C renal 109% | UO-31 renal 89% | TK-10 renal 146% | ACHN renal 98.4% | CAKI-1 renal 104% | A498 renal 126% | CCRF-CEM leukemia 107% | MOLT-4 leukemia 106% | SR leukemia 81.2% | RPMI-8226 leukemia 102% | OVCAR-8 ovarian 105% | OVCAR-5 ovarian 98.9% | SK-OV-3 ovarian 103% | OVCAR-3 ovarian 113% | HS 578T breast 107% | NCI/ADR-RES ovarian 103% | T-47D breast 87.6%

COc1cc(-c2cc(C(=O)Nc3nc4ccccc4s3)nc3cc(-c4ccccc4)nn23)cc(OC)c1OC
inactive: EKVX NSCLC 107% | SN12C renal 99.5% | UO-31 renal 87.9% | TK-10 renal 106% | ACHN renal 101% | CAKI-1 renal 84.6% | A498 renal 127% | CCRF-CEM leukemia 72.3% | MOLT-4 leukemia 76% | SR leukemia 67% | RPMI-8226 leukemia 73.7% | OVCAR-8 ovarian 60.2% | OVCAR-4 ovarian 82.5% | SK-OV-3 ovarian 97.7% | IGROV1 ovarian 99.7% | HS 578T breast 62.1% | NCI/ADR-RES ovarian 73.3% | T-47D breast 83.7%

CCCCCCCC/C=C/CCCCCCCC1=NC(C)(C)CN1CCO
active: UO-31 renal -44.8% | CCRF-CEM leukemia -38.9% | MOLT-4 leukemia -44.4% | SR leukemia -43.1% | IGROV1 ovarian -40.5% | T-47D breast 0.508%
inactive: EKVX NSCLC 58.5% | SN12C renal 60.9% | TK-10 renal 59.5% | ACHN renal 24.4% | CAKI-1 renal 59.5% | A498 renal 89.2% | OVCAR-8 ovarian 45% | OVCAR-5 ovarian 87.3% | OVCAR-4 ovarian 52.3% | SK-OV-3 ovarian 78.6% | OVCAR-3 ovarian 32.8% | HS 578T breast 35.1% | NCI/ADR-RES ovarian 77.3%

Cc1cc2c(cc1[N+](=O)[O-])NC(CNC(C)C)CC2 (stereo not given)
inactive: EKVX NSCLC 95.2% | SN12C renal 105% | UO-31 renal 90.7% | TK-10 renal 97.1% | ACHN renal 99.7% | CAKI-1 renal 99.7% | A498 renal 102% | CCRF-CEM leukemia 130% | MOLT-4 leukemia 69.6% | SR leukemia 119% | RPMI-8226 leukemia 105% | OVCAR-8 ovarian 115% | SK-OV-3 ovarian 99.7% | OVCAR-3 ovarian 96.6% | HS 578T breast 124% | NCI/ADR-RES ovarian 95.1% | T-47D breast 86.3%

COc1ccc2c(c1)[nH]c(=O)c1c3cc(OC)c(OC)cc3cn21
inactive: EKVX NSCLC 36.9% | SN12C renal 35.6% | UO-31 renal 35.1% | TK-10 renal 27.1% | ACHN renal 24.7% | A498 renal 34.4% | SR leukemia 64.9% | OVCAR-8 ovarian 16% | OVCAR-5 ovarian 49.4% | SK-OV-3 ovarian 40.2% | NCI/ADR-RES ovarian 14.8% | T-47D breast 74.1%
active: CAKI-1 renal -9.25% | CCRF-CEM leukemia -83.5% | MOLT-4 leukemia 7.2% | RPMI-8226 leukemia -72.3% | IGROV1 ovarian -9.03%
